# Records with an inconclusive call do not appear. A call without a number means that no potency is given here. Activity calls are given as the source filed them. The call rests on the fitted dose curve; in most records, active means well fitted curve in the direction sought with a large enough effect; inconclusive means small, poorly fitted or top-dose-only effect, or another doubt; inactive means no such curve, though single readings can be large; an effect the other way counts as inactive or inconclusive.
# Legend:
# [1] = qHTS for inhibitors of adenylyl cyclases using a fission yeast platform: a pilot screen against the NCATS LOPAC library (AID 1347410); settings: S. pombe CHP2027, fbp1-GFP fluorescence, 18 h, yeast expressing mammalian AC9 and human GNAS; series mostly up to 57.5 µM
# Outline: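 GFP from fbp1-GFP reporter, read by Acumen laser cytometry, indicates AC inhibition in fission yeast expressing AC9, GNAS and PDE4D2. Cells grown 18 h in the dark at 30C with compounds, final up to 57 uM.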
# [2] = qHTS to identify inhibitors of the type 1 interferon - major histocompatibility complex class I in skeletal muscle: primary screen against the NCATS Mechanism Interrogation Plate v5.0 (MIPE) Libary (AID 1347411); settings: iHSKM cells + IFN-b, HiBiT-tagged MHC-I luminescence, 24 h; series mostly up to 45.8 µM; further: nearly all actives have a fitted effect of over 65% in size
# Outline: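 HLA-B HiBit myoblasts, dexamethasone-free medium + 4 ng/ml IFN-b, 24 h compound, 11-pt 1:3 from 46 uM final. Readout: Nano-Glo HiBiT lytic luminescence after 10 min lysis, RT.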
# [3] = Validation qHTS assay for inhibitors of Activation Induced Cytidine Deaminase (AID): UDG Counterscreen signal (AID 1347427); settings: biochemical UDG counterscreen, fluorescence signal; series mostly up to 115 µM
# Outline: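 Fluorescence at 560 nm excitation, 665 nm emission reports UDG signal after 250 mM NaOH (2x) addition and 30 min. Enzymes (AID 1 uM, UDG 2 U/mL, at 4/3x) preincubated 10 min with compound, then 4 h with 4x 250 nM DJC20/DJC23 substrate at room temperature.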
# [4] = molecular target: Protein phosphatase 1D (Homo sapiens) (UniProt O15297); test: RapidFire Mass Spectrometry qHTS Assay for Modulators of WT P53-Induced Phosphatase 1 (WIP1) (AID 1347424); settings: WIP1 dephosphorylation of phosphopeptide, RapidFire MS; series mostly up to 63 µM
# Outline: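 RapidFire MS readout of dephosphorylated VEPPL-S-QETFS product, with 1 uM isotope-labelled peptide standard. Reaction: 10 nM WIP1, 2 uM phosphopeptide substrate, 5 min, room temperature, after 1 h compound preincubation; stopped with 0.5% formic acid.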
# [5] = molecular target: Protein phosphatase 1D (Homo sapiens) (UniProt O15297); test: Rhodamine-PBP qHTS Assay for Modulators of WT P53-Induced Phosphatase 1 (WIP1) (AID 1347425); settings: recombinant WIP1, Rhodamine-PBP phosphate fluorescence, real-time; series mostly up to 57.5 µM
# Outline: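 WIP1 (5 nM final) was preincubated with compound for 1 hour at room temperature. It then dephosphorylated 10 uM VEPPL-pS-QETFS peptide in Tris-HCl pH 7.5 with 30 mM MgCl2. Released Pi was detected by 10 uM Rh-PBP fluorescence (ex 525/em 598 nm) read at 1-min intervals for 11 min, as delta f1 - f0.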
# Protein phosphatase 1D (Homo sapiens), sequence (O15297 whole entry, looked up): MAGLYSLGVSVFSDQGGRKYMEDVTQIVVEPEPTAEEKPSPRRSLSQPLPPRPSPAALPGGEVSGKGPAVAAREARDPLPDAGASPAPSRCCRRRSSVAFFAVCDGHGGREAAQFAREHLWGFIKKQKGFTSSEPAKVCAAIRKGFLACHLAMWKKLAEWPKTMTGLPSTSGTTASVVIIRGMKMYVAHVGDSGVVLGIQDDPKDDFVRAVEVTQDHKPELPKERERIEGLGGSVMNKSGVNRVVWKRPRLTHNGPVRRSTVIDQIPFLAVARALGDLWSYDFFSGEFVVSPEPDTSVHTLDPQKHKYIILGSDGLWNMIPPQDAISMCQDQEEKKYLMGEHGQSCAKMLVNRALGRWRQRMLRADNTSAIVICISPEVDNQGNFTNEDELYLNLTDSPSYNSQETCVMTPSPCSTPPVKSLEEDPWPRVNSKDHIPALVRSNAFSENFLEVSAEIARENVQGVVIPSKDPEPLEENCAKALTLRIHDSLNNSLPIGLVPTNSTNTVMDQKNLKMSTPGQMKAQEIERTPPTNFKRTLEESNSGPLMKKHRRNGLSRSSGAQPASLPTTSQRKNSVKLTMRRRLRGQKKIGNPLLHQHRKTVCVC
smiles,measurement,setting,value
COc1ccc(/C=C/C(=O)Nc2ccccc2C(=O)O)cc1OC,outcome,[1],inactive
same,Potency,[2],inactive
same,Potency,[3],inactive
c1cnc2c(c1)ccc1cccnc12,outcome,[1],inactive
same,Potency,[3],inactive
O=[N+]([O-])c1ccc2c(c1)S(=O)(=O)C=C2,outcome,[1],inactive
same,Potency,[3],inactive
CC1(C)[C@@H](O)CC[C@]2(C)[C@H]3C(=O)C=C4[C@@H]5C[C@@](C)(C(=O)O)CC[C@]5(C)CC[C@@]4(C)[C@]3(C)CC[C@@H]12,Potency,[2],inactive
CN(C)c1ccc(/C=C2\C(=O)Nc3ccccc32)cc1,outcome,[1],inactive
same,Potency,[3],inactive
COC(=O)C1=C(C)NC(C)=C(C(=O)OCC(C)C)C1c1ccccc1[N+](=O)[O-] (stereo not given),Potency,[4],inactive
same,outcome,[5],inactive
CN(C)c1nc(N)c(C(=O)N=C(N)N)nc1Cl,outcome,[1],inactive
same,Potency,[3],inactive
CC(COc1ccc(/C=C/c2ccccc2)cc1)[N+](C)(C)C (stereo not given),Potency,[3],inactive
COc1cc(CNC(=O)CCCC/C=C/C(C)C)ccc1O,Potency,[2],inactive
O=C1NC(=O)/C(=C/c2ccc3nccnc3c2)S1,outcome,[1],inactive
same,Potency,[2],inactive
same,Potency,[3],inactive
[O-][n+]1ccccc1SSc1cccc[n+]1[O-],Potency,[4],inactive
same,outcome,[5],inactive
CCCCC1C(=O)N(c2ccccc2)N(c2ccc(O)cc2)C1=O (stereo not given),Potency,[4],inactive
O=c1cc(-c2ccccc2)oc2ccccc12,Potency,[4],inactive
same,outcome,[5],inactive
CN1CCc2cccc3c2C1Cc1ccc(O)c(O)c1-3 (stereo not given),outcome,[1],inactive
same,Potency,[3],inactive
CC[C@@H](C)[C@H]1O[C@]2(CC[C@H]1C)C[C@@H]1C[C@@H](CC=C(C)[C@@H](O[C@H]3C[C@H](OC)[C@@H](O[C@H]4C[C@H](OC)[C@@H](O)[C@H](C)O4)[C@H](C)O3)[C@@H](C)C=CC=C3CO[C@@H]4[C@H](O)C(C)=C[C@@H](C(=O)O1)[C@]34O)O2,outcome,[1],inactive
same,Potency,[3],inactive
Cc1[nH]cnc1CN1CCc2c(c3ccccc3n2C)C1=O,Potency,[4],inactive
same,outcome,[5],inactive
O=C(O)[C@H](CC(=O)N1C[C@H]2CCCC[C@H]2C1)Cc1ccccc1,Potency,[2],inactive
O=C(c1cc(O)c(O)c([N+](=O)[O-])c1)c1ccccc1F,outcome,[1],inactive
same,Potency,[3],inactive
COC(=O)Nc1nc2ccc(C(=O)C3CC3)cc2[nH]1,Potency,[4],inactive
same,outcome,[5],inactive
CC[C@H]1OC(=O)[C@H](C)[C@@H](O[C@H]2C[C@@](C)(OC)[C@@H](O)[C@H](C)O2)[C@H](C)[C@@H](O[C@@H]2O[C@H](C)C[C@H](N(C)C)[C@H]2O)[C@](C)(O)C[C@@H](C)C(=O)[C@H](C)[C@@H](O)[C@]1(C)O,Potency,[2],inactive
CCCCCCCCCCCCCCCCCC(=O)OC(CC(=O)O)C[N+](C)(C)C (stereo not given),outcome,[1],inactive
same,Potency,[3],inactive
S=c1[nH]c2ccccc2s1,Potency,[4],inactive
same,outcome,[5],inactive
CN(C)c1ccc(N=NS(=O)(=O)O)cc1,Potency,[4],inactive
same,outcome,[5],inactive
CCNC(=O)[C@H]1O[C@@H](n2cnc3c(N)nc(NCCc4ccc(CCC(=O)O)cc4)nc32)[C@H](O)[C@@H]1O,Potency,[2],inactive
same,Potency,[3],inactive
CN(C)c1ccc(C(=C2C=CC(=[N+](C)C)C=C2)c2ccccc2)cc1,Potency,[4],inactive
NC[C@@H]1O[C@H](C23CC4CC(CC(C4)C2)C3)Cc2c1ccc(O)c2O,outcome,[1],inactive
same,Potency,[3],inactive
O=C(Nc1ccccc1)c1cc([N+](=O)[O-])ccc1Cl,outcome,[1],inactive
same,Potency,[3],inactive
CCCSc1ccc2nc(NC(=O)OC)[nH]c2c1,Potency,[4],inactive
same,outcome,[5],inactive
COc1cc(OC)c(/C=C2/C(=O)Nc3ccccc32)c(OC)c1,outcome,[1],inactive
same,Potency,[3],inactive
C=CCc1cccc(/C=N/NC(=O)CN2CCN(Cc3ccccc3)CC2)c1O,Potency,[2],inactive
O=S(=O)(c1cccc2c(I)cccc12)N1CCCNCC1,outcome,[1],inactive
same,Potency,[2],inactive
same,Potency,[3],inactive
CC12C(=O)OC(=O)C1(C)C1CCC2O1 (stereo not given),outcome,[1],inactive
same,Potency,[3],inactive
NS(=O)(=O)C#Cc1ccccc1,outcome,[1],inactive
same,Potency,[3],inactive
Cc1cc2c(cc1Cl)N(C(=O)Nc1ccc(Oc3cccnc3C)nc1)CC2,outcome,[1],inactive
same,Potency,[3],inactive
O=C(/C=C/c1ccc(O)cc1)c1ccc(O)cc1O,outcome,[1],inactive
same,Potency,[3],inactive
Cc1c(Nc2ncccc2C(=O)O)cccc1C(F)(F)F,Potency,[4],inactive
same,outcome,[5],inactive
COC(=O)C1=C(C)NC(C)=C(C(=O)OCC(C)=O)C1c1ccccc1[N+](=O)[O-] (stereo not given),Potency,[4],inactive
same,outcome,[5],inactive
CN1CCc2cc(O)c(O)cc2C(c2ccccc2)C1 (stereo not given),Potency,[3],inactive

# — PubChem BioAssay (NCATS)
